# Publication PMC7862700, “An all-to-all approach to the identification of sequence-specific readers for epigenetic DNA modifications on cytosine”
# How the values were obtained:
# Assay in all cases: DAPPL (digital affinity profiling via proximity ligation, sequencing); 10 mM Tris-HCl pH 7.5, 50 mM NaCl, 1 mM DTT, 4% glycerol, room temperature, 30 min; GST-TFs on glutathione beads, 16-mer random dsDNA library, 0.1% formaldehyde crosslink after washing; high values mean tight binding
# FLI1 = molecular target: T1, FLI1 (Homo sapiens, UniProt Q01543 1-452); conditions: protein: recombinant; tags: N-terminal GST; dsDNA, one strand shown
# T1 sequence: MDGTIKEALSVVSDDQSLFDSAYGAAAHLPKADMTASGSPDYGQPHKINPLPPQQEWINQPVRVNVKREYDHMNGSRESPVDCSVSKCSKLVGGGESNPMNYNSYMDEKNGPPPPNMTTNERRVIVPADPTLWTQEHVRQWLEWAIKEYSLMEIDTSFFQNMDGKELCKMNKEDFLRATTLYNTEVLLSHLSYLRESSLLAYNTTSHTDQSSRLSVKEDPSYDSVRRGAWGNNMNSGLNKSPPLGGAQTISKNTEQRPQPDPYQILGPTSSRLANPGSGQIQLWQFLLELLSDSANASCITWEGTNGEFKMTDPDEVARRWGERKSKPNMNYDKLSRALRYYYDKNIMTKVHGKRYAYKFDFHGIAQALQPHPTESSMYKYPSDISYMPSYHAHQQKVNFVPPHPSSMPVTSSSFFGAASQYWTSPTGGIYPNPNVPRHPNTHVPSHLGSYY
# Method in brief: (§1)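 A tag-only sample was pooled with DNA-barcoded human transcription factors that had been expressed in yeast as GST fusions and captured on glutathione beads. The pools were incubated for 30 min at room temperature with 200 nmole of a random double-stranded 16-mer DNA library in Tris/NaCl/DTT/glycerol buffer, then washed, crosslinked with 0.1% formaldehyde, proximity-ligated (BsaI/T4 ligase, 1 h, 37 °C), PCR-amplified and sequenced on an Illumina NextSeq500. Binding signal is each hexamer's read frequency for a factor divided by its frequency for the tag-only sample.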
# ELK1 = molecular target: T2, ELK1 (Homo sapiens, UniProt P19419 1-428); conditions: protein: recombinant; tags: N-terminal GST; dsDNA, one strand shown
# T2 sequence: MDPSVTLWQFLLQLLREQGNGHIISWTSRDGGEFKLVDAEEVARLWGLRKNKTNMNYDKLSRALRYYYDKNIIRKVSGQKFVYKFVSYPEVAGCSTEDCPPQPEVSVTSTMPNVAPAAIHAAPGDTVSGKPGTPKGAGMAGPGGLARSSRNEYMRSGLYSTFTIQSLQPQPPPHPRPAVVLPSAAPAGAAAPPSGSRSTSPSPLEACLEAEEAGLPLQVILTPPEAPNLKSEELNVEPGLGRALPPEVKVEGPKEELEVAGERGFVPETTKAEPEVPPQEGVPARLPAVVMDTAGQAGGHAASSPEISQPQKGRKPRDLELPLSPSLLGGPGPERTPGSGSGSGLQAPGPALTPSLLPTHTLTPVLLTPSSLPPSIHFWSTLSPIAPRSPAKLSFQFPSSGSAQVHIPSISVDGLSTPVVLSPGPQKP
# Method in brief: as §1
# GABPA = molecular target: T3, GABPA (Homo sapiens, UniProt Q06546 1-454); conditions: protein: recombinant; tags: N-terminal GST; dsDNA, one strand shown
# T3 sequence: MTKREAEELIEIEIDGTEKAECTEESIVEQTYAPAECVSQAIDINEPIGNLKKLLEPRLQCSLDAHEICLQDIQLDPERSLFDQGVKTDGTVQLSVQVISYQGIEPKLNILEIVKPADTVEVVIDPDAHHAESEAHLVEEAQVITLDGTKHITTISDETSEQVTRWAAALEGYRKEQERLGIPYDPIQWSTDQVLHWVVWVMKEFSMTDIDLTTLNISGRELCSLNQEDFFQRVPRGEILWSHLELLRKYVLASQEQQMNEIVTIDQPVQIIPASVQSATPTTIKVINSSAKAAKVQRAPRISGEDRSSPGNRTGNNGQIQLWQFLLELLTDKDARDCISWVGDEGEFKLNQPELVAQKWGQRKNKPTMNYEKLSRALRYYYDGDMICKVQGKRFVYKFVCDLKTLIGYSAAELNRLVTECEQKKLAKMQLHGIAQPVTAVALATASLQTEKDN
# Method in brief: as §1
# ERG = molecular target: T4, ERG (Homo sapiens, UniProt P11308 1-479); conditions: protein: recombinant; tags: N-terminal GST; dsDNA, one strand shown
# T4 sequence: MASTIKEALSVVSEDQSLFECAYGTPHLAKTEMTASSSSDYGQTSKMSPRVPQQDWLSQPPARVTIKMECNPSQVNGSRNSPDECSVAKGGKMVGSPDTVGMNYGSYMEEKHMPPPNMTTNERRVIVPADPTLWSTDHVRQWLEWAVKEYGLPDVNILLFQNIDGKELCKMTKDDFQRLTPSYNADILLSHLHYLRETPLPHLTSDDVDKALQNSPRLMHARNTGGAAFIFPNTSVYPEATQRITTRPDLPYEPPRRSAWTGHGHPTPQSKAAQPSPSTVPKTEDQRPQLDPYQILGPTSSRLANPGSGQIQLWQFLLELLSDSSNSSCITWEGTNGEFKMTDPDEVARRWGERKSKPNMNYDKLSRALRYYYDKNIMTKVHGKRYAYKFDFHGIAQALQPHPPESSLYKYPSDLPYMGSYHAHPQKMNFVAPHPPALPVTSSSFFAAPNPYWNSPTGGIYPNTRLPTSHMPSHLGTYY
# Method in brief: as §1
# ELF1 = ELF1 (Homo sapiens, UniProt P32519 1-619); conditions: protein: recombinant; tags: N-terminal GST; dsDNA, one strand shown
# Method in brief: as §1
# EHF = molecular target: T5, EHF (Homo sapiens, UniProt Q9NZC4 1-300); conditions: protein: recombinant; tags: N-terminal GST; dsDNA, one strand shown
# T5 sequence: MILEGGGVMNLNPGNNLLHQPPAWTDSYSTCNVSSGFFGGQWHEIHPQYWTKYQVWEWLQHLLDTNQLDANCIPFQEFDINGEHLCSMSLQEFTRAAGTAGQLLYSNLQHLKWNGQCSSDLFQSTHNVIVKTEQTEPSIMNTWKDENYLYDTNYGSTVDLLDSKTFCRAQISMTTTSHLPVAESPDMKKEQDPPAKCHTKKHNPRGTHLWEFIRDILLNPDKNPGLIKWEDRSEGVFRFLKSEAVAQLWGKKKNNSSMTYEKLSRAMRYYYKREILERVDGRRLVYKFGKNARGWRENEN
# Method in brief: as §1
# SPI1 = SPI1 (Homo sapiens, UniProt P17947 1-270); conditions: protein: recombinant; tags: N-terminal GST; dsDNA, one strand shown
# Method in brief: as §1
# SPIB = SPIB (Homo sapiens, UniProt Q01892 1-262); conditions: protein: recombinant; tags: N-terminal GST; dsDNA, one strand shown
# Method in brief: as §1
# FEV = molecular target: T6, FEV (Homo sapiens, UniProt Q99581 1-238); conditions: protein: recombinant; tags: N-terminal GST; dsDNA, one strand shown
# T6 sequence: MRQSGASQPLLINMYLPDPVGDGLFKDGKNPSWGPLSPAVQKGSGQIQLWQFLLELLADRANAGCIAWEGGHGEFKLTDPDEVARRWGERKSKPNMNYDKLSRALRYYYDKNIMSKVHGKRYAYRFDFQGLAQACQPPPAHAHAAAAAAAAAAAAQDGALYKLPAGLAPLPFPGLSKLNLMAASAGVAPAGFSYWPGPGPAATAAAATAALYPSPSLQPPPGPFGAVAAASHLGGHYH
# Method in brief: as §1
# ETV5 = ETV5 (Homo sapiens, UniProt P41161 1-510); conditions: protein: recombinant; tags: N-terminal GST; dsDNA, one strand shown
# Method in brief: as §1
# HSF1 = HSF1 (Homo sapiens, UniProt Q00613 1-529); conditions: protein: recombinant; tags: N-terminal GST; chain copies: 3; dsDNA, one strand shown
# Method in brief: as §1
# SPIC = molecular target: T7, SPIC (Homo sapiens, UniProt Q8N5J4 1-248); conditions: protein: recombinant; tags: N-terminal GST; dsDNA, one strand shown
# T7 sequence: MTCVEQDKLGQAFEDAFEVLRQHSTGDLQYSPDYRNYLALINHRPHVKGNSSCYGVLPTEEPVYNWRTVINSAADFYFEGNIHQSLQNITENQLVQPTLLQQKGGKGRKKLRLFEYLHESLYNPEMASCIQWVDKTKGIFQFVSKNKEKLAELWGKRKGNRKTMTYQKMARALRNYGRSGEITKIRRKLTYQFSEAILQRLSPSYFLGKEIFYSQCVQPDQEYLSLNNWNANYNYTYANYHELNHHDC
# Method in brief: as §1
# ELF4 = ELF4 (Homo sapiens, UniProt Q99607 1-663); conditions: protein: recombinant; tags: N-terminal GST; dsDNA, one strand shown
# Method in brief: as §1
# ELK4 = molecular target: T8, ELK4 (Homo sapiens, UniProt P28324-2 1-405); conditions: protein: recombinant; tags: N-terminal GST; dsDNA, one strand shown
# T8 sequence: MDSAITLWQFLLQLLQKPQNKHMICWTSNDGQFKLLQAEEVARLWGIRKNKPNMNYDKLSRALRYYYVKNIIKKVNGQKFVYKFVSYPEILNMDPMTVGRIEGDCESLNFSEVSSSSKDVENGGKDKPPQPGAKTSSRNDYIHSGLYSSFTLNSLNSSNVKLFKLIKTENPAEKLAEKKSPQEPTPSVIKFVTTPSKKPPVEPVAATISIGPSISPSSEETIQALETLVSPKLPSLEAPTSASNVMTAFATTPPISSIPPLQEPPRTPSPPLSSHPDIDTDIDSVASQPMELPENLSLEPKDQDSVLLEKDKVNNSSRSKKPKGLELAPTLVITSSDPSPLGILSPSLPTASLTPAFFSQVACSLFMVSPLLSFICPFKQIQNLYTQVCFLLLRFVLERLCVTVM
# Method in brief: as §1
# ETV2 = molecular target: T9, ETV2 (Homo sapiens, UniProt O00321 1-342); conditions: protein: recombinant; tags: N-terminal GST; dsDNA, one strand shown
# T9 sequence: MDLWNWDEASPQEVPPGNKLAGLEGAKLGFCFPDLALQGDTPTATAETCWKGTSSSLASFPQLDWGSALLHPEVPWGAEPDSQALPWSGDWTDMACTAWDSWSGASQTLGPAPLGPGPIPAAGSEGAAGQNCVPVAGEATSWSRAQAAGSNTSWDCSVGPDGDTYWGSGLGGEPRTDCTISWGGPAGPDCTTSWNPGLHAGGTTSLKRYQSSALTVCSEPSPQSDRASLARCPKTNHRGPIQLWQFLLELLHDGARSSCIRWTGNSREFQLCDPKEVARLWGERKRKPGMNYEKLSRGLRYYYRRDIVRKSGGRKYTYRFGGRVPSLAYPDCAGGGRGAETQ
# Method in brief: as §1
# ELF3 = molecular target: T10, ELF3 (Homo sapiens, UniProt P78545 1-371); conditions: protein: recombinant; tags: N-terminal GST; dsDNA, one strand shown
# T10 sequence: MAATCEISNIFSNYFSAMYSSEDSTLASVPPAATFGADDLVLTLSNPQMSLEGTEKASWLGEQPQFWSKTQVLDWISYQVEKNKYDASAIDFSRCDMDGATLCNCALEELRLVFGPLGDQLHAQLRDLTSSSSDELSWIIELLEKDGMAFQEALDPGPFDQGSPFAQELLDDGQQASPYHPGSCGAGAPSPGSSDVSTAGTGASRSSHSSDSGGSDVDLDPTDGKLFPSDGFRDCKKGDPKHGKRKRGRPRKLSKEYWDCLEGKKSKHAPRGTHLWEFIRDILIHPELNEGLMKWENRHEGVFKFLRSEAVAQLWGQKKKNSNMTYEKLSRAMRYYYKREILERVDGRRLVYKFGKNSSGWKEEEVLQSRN
# Method in brief: as §1
# ETV1 = ETV1 (Homo sapiens, UniProt P50549 1-477); conditions: protein: recombinant; tags: N-terminal GST; dsDNA, one strand shown
# Method in brief: as §1
# Sequence of ETV5 (P41161 whole entry): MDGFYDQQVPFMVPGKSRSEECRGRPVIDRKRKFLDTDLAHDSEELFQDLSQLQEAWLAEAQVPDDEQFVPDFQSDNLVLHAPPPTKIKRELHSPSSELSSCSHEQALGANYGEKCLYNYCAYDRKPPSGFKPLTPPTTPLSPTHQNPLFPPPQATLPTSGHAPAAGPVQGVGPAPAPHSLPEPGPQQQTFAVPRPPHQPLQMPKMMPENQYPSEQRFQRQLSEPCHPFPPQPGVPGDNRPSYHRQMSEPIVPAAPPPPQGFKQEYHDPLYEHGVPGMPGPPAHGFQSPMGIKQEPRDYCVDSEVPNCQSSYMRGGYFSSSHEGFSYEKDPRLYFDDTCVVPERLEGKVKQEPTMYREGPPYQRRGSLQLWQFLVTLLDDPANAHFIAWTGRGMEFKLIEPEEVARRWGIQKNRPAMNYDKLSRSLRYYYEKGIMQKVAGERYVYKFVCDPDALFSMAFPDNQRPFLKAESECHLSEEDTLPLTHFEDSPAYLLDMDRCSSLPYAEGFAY
# Sequence of ELF1 (P32519 whole entry): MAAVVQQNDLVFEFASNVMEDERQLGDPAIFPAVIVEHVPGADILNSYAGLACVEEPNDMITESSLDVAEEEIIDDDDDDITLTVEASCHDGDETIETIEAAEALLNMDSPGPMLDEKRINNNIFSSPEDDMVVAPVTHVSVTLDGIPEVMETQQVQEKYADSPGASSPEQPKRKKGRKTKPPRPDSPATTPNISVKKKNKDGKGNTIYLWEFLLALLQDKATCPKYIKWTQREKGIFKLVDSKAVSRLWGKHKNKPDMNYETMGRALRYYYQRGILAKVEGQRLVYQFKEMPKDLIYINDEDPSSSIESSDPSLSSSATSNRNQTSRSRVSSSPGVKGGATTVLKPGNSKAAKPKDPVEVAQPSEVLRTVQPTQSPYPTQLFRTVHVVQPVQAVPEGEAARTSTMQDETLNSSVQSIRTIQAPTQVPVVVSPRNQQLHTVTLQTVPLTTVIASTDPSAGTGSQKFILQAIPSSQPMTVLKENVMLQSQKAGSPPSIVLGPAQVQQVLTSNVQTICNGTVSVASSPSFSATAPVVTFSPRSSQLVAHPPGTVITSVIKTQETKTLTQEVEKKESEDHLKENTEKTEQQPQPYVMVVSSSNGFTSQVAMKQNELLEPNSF
# Sequence of HSF1 (Q00613 whole entry): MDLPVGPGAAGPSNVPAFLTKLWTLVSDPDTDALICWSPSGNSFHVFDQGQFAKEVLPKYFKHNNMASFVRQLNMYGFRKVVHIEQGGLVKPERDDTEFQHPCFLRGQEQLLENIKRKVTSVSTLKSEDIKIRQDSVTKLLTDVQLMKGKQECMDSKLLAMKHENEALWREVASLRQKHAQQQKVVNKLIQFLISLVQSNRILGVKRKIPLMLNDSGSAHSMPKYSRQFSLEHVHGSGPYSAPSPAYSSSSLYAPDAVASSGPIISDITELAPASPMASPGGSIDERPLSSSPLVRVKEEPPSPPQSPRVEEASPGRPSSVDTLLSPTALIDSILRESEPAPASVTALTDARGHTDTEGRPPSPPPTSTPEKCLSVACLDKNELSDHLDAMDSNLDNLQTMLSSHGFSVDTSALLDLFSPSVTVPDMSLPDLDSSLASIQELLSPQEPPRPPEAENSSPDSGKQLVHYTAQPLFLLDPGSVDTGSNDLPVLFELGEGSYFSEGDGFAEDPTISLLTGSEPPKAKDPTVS
# Sequence of ELF4 (Q99607 whole entry): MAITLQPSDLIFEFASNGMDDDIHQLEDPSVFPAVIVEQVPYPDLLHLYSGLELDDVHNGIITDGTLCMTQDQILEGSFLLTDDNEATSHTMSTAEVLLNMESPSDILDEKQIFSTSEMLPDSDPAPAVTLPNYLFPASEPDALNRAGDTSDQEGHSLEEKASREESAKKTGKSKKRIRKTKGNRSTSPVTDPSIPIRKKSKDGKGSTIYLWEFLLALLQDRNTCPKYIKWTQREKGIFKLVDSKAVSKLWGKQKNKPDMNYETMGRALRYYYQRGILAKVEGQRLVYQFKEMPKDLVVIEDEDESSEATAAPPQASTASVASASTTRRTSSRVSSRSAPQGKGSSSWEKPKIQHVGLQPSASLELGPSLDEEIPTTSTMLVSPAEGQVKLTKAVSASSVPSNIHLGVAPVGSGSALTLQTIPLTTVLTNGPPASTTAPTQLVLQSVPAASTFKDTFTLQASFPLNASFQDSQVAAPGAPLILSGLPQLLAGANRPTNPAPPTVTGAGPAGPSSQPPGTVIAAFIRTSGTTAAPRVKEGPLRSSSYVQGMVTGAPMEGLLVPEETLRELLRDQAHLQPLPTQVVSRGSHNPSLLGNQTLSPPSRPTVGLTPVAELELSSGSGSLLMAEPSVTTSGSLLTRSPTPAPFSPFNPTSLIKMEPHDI
# Sequence of ETV1 (P50549 whole entry): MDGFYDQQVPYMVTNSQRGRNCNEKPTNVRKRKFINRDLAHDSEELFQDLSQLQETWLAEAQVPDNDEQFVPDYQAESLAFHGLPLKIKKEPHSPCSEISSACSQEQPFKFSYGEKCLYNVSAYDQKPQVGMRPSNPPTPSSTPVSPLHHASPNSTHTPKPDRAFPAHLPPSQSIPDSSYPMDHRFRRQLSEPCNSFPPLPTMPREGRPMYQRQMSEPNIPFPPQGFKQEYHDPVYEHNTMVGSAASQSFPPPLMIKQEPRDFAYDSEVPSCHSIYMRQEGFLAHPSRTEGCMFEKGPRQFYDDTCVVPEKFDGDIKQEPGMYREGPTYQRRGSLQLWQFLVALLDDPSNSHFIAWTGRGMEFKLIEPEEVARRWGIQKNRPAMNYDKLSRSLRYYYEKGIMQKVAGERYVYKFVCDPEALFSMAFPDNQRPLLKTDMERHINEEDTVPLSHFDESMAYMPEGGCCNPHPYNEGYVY
# Sequence of SPIB (Q01892 whole entry): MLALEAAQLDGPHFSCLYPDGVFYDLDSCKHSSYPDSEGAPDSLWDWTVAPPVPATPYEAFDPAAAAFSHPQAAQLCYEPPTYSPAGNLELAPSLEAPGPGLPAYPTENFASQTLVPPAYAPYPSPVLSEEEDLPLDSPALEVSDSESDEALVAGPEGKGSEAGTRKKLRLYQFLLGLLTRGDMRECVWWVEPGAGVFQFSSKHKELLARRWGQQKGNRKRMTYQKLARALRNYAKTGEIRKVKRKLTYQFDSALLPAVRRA
sequence,measurement,setting,value
ACCTCG,binding signal,FLI1,"1 fold enrichment (6-mer frequency, TF over GST control)"
same,binding signal,ELK1,"1.18 fold enrichment (6-mer frequency, TF over GST control)"
same,binding signal,GABPA,"1.24 fold enrichment (6-mer frequency, TF over GST control)"
same,binding signal,ERG,"1.15 fold enrichment (6-mer frequency, TF over GST control)"
same,binding signal,ELF1,"1.11 fold enrichment (6-mer frequency, TF over GST control)"
same,binding signal,EHF,"1.16 fold enrichment (6-mer frequency, TF over GST control)"
same,binding signal,SPI1,"1.14 fold enrichment (6-mer frequency, TF over GST control)"
same,binding signal,SPIB,"1.19 fold enrichment (6-mer frequency, TF over GST control)"
same,binding signal,FEV,"1.05 fold enrichment (6-mer frequency, TF over GST control)"
same,binding signal,ETV5,"1.11 fold enrichment (6-mer frequency, TF over GST control)"
same,binding signal,HSF1,"1.14 fold enrichment (6-mer frequency, TF over GST control)"
same,binding signal,SPIC,"1.17 fold enrichment (6-mer frequency, TF over GST control)"
same,binding signal,ELF4,"1.18 fold enrichment (6-mer frequency, TF over GST control)"
same,binding signal,ELK4,"1.35 fold enrichment (6-mer frequency, TF over GST control)"
same,binding signal,ETV2,"1.28 fold enrichment (6-mer frequency, TF over GST control)"
same,binding signal,ELF3,"1.23 fold enrichment (6-mer frequency, TF over GST control)"
same,binding signal,ETV1,"1.15 fold enrichment (6-mer frequency, TF over GST control)"
